Bioassay records deposited in PubChem BioAssay by National Center for Advancing Translational Sciences (NCATS).
Pf growth 96h: inhibits malaria parasite growth, 96 h. AID 504834. Potency, µM (titrated, usually from 28.7 µM), without a hit: at the top dose activity change, negative = inhibition, most hits filed as inhibitors. actives 6.9% (n = 320,000). P. falciparum luciferase reporter growth, 96 h; also: potency is read from the fitted curve at half-maximal effect; % is scaled to controls: 0 for no effect and ±100 for the full control effect
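P. falciparum expressing integrated firefly luciferase grown in erythrocytes (2% hematocrit, 0.05% parasitemia final) with compounds for 96 hours at 37 C, 5% CO2. Growth inhibition read as loss of luminescence after adding luciferase detection reagent.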
Shiga inhibitor: Shiga toxin inhibition. Vero cells, Shiga toxin protein synthesis inhibition reporter. inhibition, % at 38.7 µM. actives 9.2% (n = 290,000); in the data active = inhibition mostly above about 28%, no sharp cut-off; inactive = mostly below about 43%; also: 0% is about no effect
AMA1 RON2 block: disrupts binding of P. falciparum AMA1 to RON2 | AID 720542 | Potency, µM (series often up to 58.2 µM), for the others: at the highest dose activity change, negative = inhibition, hits mostly inhibitors | actives 0.2% (n = 360,000) | AlphaScreen AMA1-biotinylated RON2 peptide binding;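 also: potency is read from the fitted curve at half-maximal effect; 0% = vehicle wells and -100% = peptide control; nearly all actives have a fitted effect of over 45% in size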
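AMA1 (3D7) with his tag at 25 nM final met compounds first, then biotinylated RON2 peptide at 25 nM; detection used donor plus acceptor beads, 10 µg/mL apiece, read by AlphaScreen after 30 min at room temperature.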
Cycloheximide cs: counter-screen for Shiga toxin inhibitors: cycloheximide protein synthesis inhibition; cell reporter, cycloheximide protein synthesis inhibition counterscreen; max response, %; actives 12% (n = 300,000); AID 2314; in the data active = max response mostly above about 13%, no sharp cut-off; inactive = mostly below about 14%; also: read at 38.3 µM for the half of the compounds with a filed dose; 0% is about no effect
HCV inhibitor: HCV inhibition | Huh7.5.1 HCVcc-Cre infection, luciferase reporter, 44 h | actives 3.4% (n = 340,000) | AID 651820 | Potency, µM (highest dose often 41.8 µM), without a hit: top-dose activity change, negative = inhibition, usual class: inhibitors; also: potency is read from the fitted curve at half-maximal effect; % is scaled to controls: 0 for no effect and ±100 for the full control effect
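Seed cells (1,000/well) for 4 h; treat with compound and infect with HCVcc-Cre, moi about 0.5. Incubate 44 h, then detect luciferase activity.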
Pf growth 48h: P. falciparum growth inhibition at 48 hours (one generation) | P. falciparum luciferase growth in erythrocytes, 48 h | Potency, µM (top dose mostly 28.7 µM), for inactives: top-dose activity change, negative = inhibition, hits mostly inhibitors | actives 5.9% (n = 310,000); also: potency is read from the fitted curve at half-maximal effect; % is scaled to controls: 0 for no effect and ±100 for the full control effect
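Erythrocytes infected with P. falciparum carrying an integrated firefly luciferase reporter (2% hematocrit, 0.1% parasitemia final) were exposed to compounds in RPMI 1640 with 0.5% Albumax at 37 C, 5% CO2. Growth inhibition was scored as reduced luminescence.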
* marks the source's active call; other numbers are inactive results; [ ] = remark or other dose. This is a sample that favours compounds with a hit; in the whole collection about 21% have one here. Unless noted, calls follow the shape of the dose curve; as a rule, active = well fitted curve in the direction sought with a large enough effect; inconclusive = small, poorly fitted or top-dose-only effect, or another doubt; inactive = no such curve, though single readings can be large; an effect the other way counts as inactive or inconclusive.

`O=C(c1ccccc1)C1OC1C(=O)c1ccccc1` (stereo not drawn) gave AMA1 RON2 block -16% and HCV inhibitor -24%.
For N#Cc1c(NC(=O)C2CCCO2)sc2c1CCCCCC2 (stereo not drawn) the results were Pf growth 96h 126%, Shiga inhibitor 84*, AMA1 RON2 block 0%, Cycloheximide cs 39*, HCV inhibitor -3% and Pf growth 48h 79%.
For Cc1[nH]c2ccccc2c1C(=O)/C=C\c1ccccc1Cl the results were Pf growth 96h -27%, Shiga inhibitor 24*, AMA1 RON2 block -29%, Cycloheximide cs 36*, HCV inhibitor inconclusive and Pf growth 48h 53%.
For Cc1ccc(C(=O)Nc2cccnc2Cl)cc1Cl the results were Pf growth 96h 3%, AMA1 RON2 block 6%, Cycloheximide cs 35*, HCV inhibitor -6% and Pf growth 48h 144%.
COc1cccc(C(=O)Nc2nnc(-c3ccccc3)s2)c1 was read as Pf growth 96h inconclusive, Shiga inhibitor 112*, AMA1 RON2 block 0%, Cycloheximide cs 33*, HCV inhibitor 7% and Pf growth 48h -24%[0.00184 µM].
COc1ccc(OCCOCCOc2ccc(C)cc2[N+](=O)[O-])cc1 was read as Pf growth 96h -30%, Shiga inhibitor 23, AMA1 RON2 block -5%, Cycloheximide cs -2, HCV inhibitor -10% and Pf growth 48h -7%.
`O=C(O)c1cccc(-c2csc(C(O)c3cccc(Cl)c3)n2)c1` (stereo not drawn) gave AMA1 RON2 block 13%.
`Cn1c(C2=C(O)CN(Cc3ccccc3)C2=N)nc2ccccc21` gave Pf growth 96h 62%, Shiga inhibitor 33*, AMA1 RON2 block 47%, Cycloheximide cs 33*, HCV inhibitor 24% and Pf growth 48h 41%.
COc1ccc(NS(=O)(=O)c2cc(NC(=O)c3cccs3)ccc2N2CCCC2)cc1 was read as Pf growth 96h inconclusive, Shiga inhibitor 43, AMA1 RON2 block -26%, Cycloheximide cs 12, HCV inhibitor inconclusive and Pf growth 48h -15%.
For O=C1C=CC2=C3c4cc(O)c(O)cc4CC3(O)COC2=C1O (stereo not drawn) the results were AMA1 RON2 block 2.8µM* and HCV inhibitor -12%.
`COc1ccc(C(=O)NNC(=S)NC(=O)/C=C/c2cccs2)cc1` gave Pf growth 96h 31%, Shiga inhibitor 111*, AMA1 RON2 block 36%, Cycloheximide cs 37*, HCV inhibitor inconclusive and Pf growth 48h 191%.
Screening COc1ccc(CCNc2ncccc2C#N)cc1OC returned Pf growth 96h 125%, Shiga inhibitor 88*, AMA1 RON2 block -1%, Cycloheximide cs 44*, HCV inhibitor 3% and Pf growth 48h 131%.
O=C(CCN1N=C(c2ccccc2)CCC1=O)NCC1COc2ccccc2O1 (stereo not drawn) was read as Pf growth 96h -22%, Shiga inhibitor -13, AMA1 RON2 block -5%, Cycloheximide cs -1, HCV inhibitor -9% and Pf growth 48h -5%.
`CN1CCc2c(sc3c2c(=O)n(-c2ccc(Cl)cc2)c2nncn32)C1` gave Shiga inhibitor -7, AMA1 RON2 block 10%, Cycloheximide cs -3, HCV inhibitor 9% and Pf growth 48h -9%.
`CCCCCCN1C[C@H](n2cc(C3CC3)nn2)[C@@H](O)C[C@@H]1c1ccc(Cl)cc1` gave AMA1 RON2 block -1%.
For Cc1ccc(C(C)C)c(OCC(=O)Nc2ccccc2N2CCN(C)CC2)c1 the results were Pf growth 96h 24%, Shiga inhibitor -29, AMA1 RON2 block -12%, Cycloheximide cs -3, HCV inhibitor inconclusive and Pf growth 48h 6.6µM*.
C[C@]12C(=O)N(c3cccc(F)c3)C(=O)N1[C@@H]1c3ccccc3OC[C@@H]1[C@H]2c1ccccc1 was read as Pf growth 96h 8.3µM*, Shiga inhibitor -8, AMA1 RON2 block -13%, Cycloheximide cs 0, HCV inhibitor inconclusive and Pf growth 48h inconclusive.
CCCCNC(=O)c1ccc(SCC(=O)N(CC)CC)c([N+](=O)[O-])c1 was read as Pf growth 96h 1µM*, Shiga inhibitor -2, AMA1 RON2 block 11%, Cycloheximide cs 2, HCV inhibitor 14% and Pf growth 48h 9%.
`COc1ccc(OC)c(CNC(=O)CCCc2cn(C)c3ccccc23)c1` gave Pf growth 96h inconclusive, Shiga inhibitor -9, AMA1 RON2 block -29%, Cycloheximide cs -2, HCV inhibitor inconclusive and Pf growth 48h 23%.
For CCOC(=O)N1CCN(C(C(=O)NC2CCCC2)C(C)C)CC1 (stereo not drawn) the results were AMA1 RON2 block -18%.
O=C(Nc1ccccc1-c1ccccc1)c1ccccc1Br was read as Pf growth 96h 0%, Shiga inhibitor -9, AMA1 RON2 block -2%, Cycloheximide cs 0, HCV inhibitor -8% and Pf growth 48h 0%.
COC(=O)c1ccc(Cn2nc(C)c([N+](=O)[O-])c2C)o1 was read as Pf growth 96h 13µM*, Shiga inhibitor 18, AMA1 RON2 block 8%, Cycloheximide cs 1, HCV inhibitor 2% and Pf growth 48h -22%.
Screening CCNC(=O)C1CCCN(C(=O)Cc2cccs2)CC1 (stereo not drawn) returned AMA1 RON2 block -10%.
Screening O=C(O)c1cccc(NC(=O)c2cccc(S(=O)(=O)N3CCc4ccccc43)c2)c1 returned Pf growth 96h -17%, Shiga inhibitor 17, AMA1 RON2 block -2%, Cycloheximide cs -2, HCV inhibitor 12% and Pf growth 48h -7%.
CCc1ccc2[nH]c(=O)c(CN(Cc3ccccc3)Cc3nnnn3Cc3ccco3)cc2c1 was read as Pf growth 96h 8%, Shiga inhibitor 72*, AMA1 RON2 block -3%, Cycloheximide cs 24*, HCV inhibitor inconclusive and Pf growth 48h 9.3µM*.
For COc1ccc(OC)c(NC(=O)C2CCN(S(=O)(=O)c3ccc4c(c3)CC(C)N4C(C)=O)CC2)c1 (stereo not drawn) the results were Pf growth 96h 15µM*, Shiga inhibitor 9, AMA1 RON2 block -10%, Cycloheximide cs -2, HCV inhibitor -16% and Pf growth 48h inconclusive.
`CC(OC(=O)Cc1coc2ccc3ccccc3c12)C(=O)NC(N)=O` (stereo not drawn) gave Pf growth 96h -5%, Shiga inhibitor -10, AMA1 RON2 block -12%, Cycloheximide cs -2, HCV inhibitor -17% and Pf growth 48h -23%.
For CC(=O)N1N=C(c2ccccc2)CC1c1ccccc1 (stereo not drawn) the results were Pf growth 96h inconclusive, Shiga inhibitor -11, AMA1 RON2 block 5%, Cycloheximide cs 1, HCV inhibitor -1% and Pf growth 48h 3%.
